Columns and labels:
Test in all cases: PBM binding z-score (relative to random genomic background probes); higher = stronger binding; sequences stand for … in GC…GCGATTGACAGCGTAGAATGAAGG
[1] = test system: FXR:RXRa (NR concentration 270 nM, RXRa partner concentration 90 nM)
Outline: (§1)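 Each nuclear receptor dimer, without ligand, was incubated for 1 h on custom Agilent 4×180K protein-binding microarrays. Binding was detected with antibodies against each partner (one per run), and scanned fluorescence was regression-normalized. The binding z-scores are referenced to random human genomic background probes.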

[2] = test system: LXRa:RXRa (NR concentration 270 nM, RXRa partner concentration 90 nM)
Outline: as §1

[3] = test system: LXRa homodimer (NR concentration 270 nM)
Outline: as §1

[4] = test system: LXRb:RXRa (NR concentration 270 nM, RXRa partner concentration 90 nM)
Outline: as §1

[5] = test system: LXRb homodimer (NR concentration 270 nM)
Outline: as §1

[6] = test system: PPARa:RXRa (NR concentration 270 nM, RXRa partner concentration 90 nM)
Outline: as §1

[7] = test system: PPARg:RXRa (NR concentration 180 nM, RXRa partner concentration 90 nM)
Outline: as §1

[8] = test system: PPARg:RXRa 270nM:90nM, anti-RXR (NR concentration 270 nM, RXRa partner concentration 90 nM)
Outline: as §1

[9] = test system: PPARg:RXRa 30nM:10nM, anti-RXR (NR concentration 30 nM, RXRa partner concentration 10 nM)
Outline: as §1

[10] = test system: PPARg:RXRa 90nM:30nM, anti-RXR (NR concentration 90 nM, RXRa partner concentration 30 nM)
Outline: as §1

[11] = test system: PPARg:RXRa DBDmut IVT, anti-RXR (DBD mutation: RXRa K156A/R161A, NR concentration 270 nM, RXRa partner concentration 90 nM)
Outline: as §1

[12] = test system: PPARg:RXRa IVT, anti-PPARg (NR concentration 270 nM, RXRa partner concentration 90 nM)
Outline: as §1

[13] = test system: PPARg DBDmut:RXRa IVT, anti-PPARg (DBD mutation: PPARg1 K132A/R137A, NR concentration 270 nM, RXRa partner concentration 90 nM)
Outline: as §1

[14] = test system: PPARg DBDmut IVT, anti-PPARg (DBD mutation: PPARg1 K132A/R137A, NR concentration 270 nM)
Outline: as §1

[15] = test system: PPARg homodimer (NR concentration 180 nM)
Outline: as §1

[16] = test system: PXR:RXRa (NR concentration 270 nM, RXRa partner concentration 90 nM)
Outline: as §1

[17] = test system: PXR homodimer (NR concentration 270 nM)
Outline: as §1

[18] = test system: RARa:RXR (NR concentration 270 nM, RXRa partner concentration 90 nM)
Outline: as §1

[19] = test system: RARa homodimer (NR concentration 270 nM)
Outline: as §1

[20] = test system: RARb:RXRa (NR concentration 270 nM, RXRa partner concentration 90 nM)
Outline: as §1

Row | Sequence | PBM binding z-score [1] | PBM binding z-score [2] | PBM binding z-score [3] | PBM binding z-score [4] | PBM binding z-score [5] | PBM binding z-score [6] | PBM binding z-score [7] | PBM binding z-score [8] | PBM binding z-score [9] | PBM binding z-score [10] | PBM binding z-score [11] | PBM binding z-score [12] | PBM binding z-score [13] | PBM binding z-score [14] | PBM binding z-score [15] | PBM binding z-score [16] | PBM binding z-score [17] | PBM binding z-score [18] | PBM binding z-score [19] | PBM binding z-score [20]
1 | TCTTGTAGATCAAAGGATAAGAAAGCCGAAGCCT | 0.762 | 0.274 | -0.116 | -0.287 | -0.528 | 0.671 | 1.13 | 3.36 | 3.43 | 3.38 | 1.75 | 0.245 | 0.639 | -0.158 | 0.25 | -0.0029 | -0.483 | -0.193 | 0.315 | -0.125
2 | CGTCCACGGTCATAGGAGGTCAGTGAAGACAGAT | 2.58 | 4.52 | 2.1 | 2.15 | -0.643 | 2.16 | 0.881 | 0.977 | -0.0793 | 0.32 | 0.0707 | 2.02 | -0.535 | -1.15 | 1.73 | 3.88 | 0.754 | 2.6 | 0.207 | 3.65
3 | CCTAGTTGGTCAAGGTCACCCACGCTATAGGTAC | 4.05 | 3.51 | 2.14 | 3.51 | 0.583 | 4.14 | 2.93 | 3.43 | 1.1 | 2.35 | 1.97 | 3.64 | 0.717 | 1.37 | 4.86 | 4.16 | 2.4 | 4.82 | 3.27 | 4.16
4 | TCGAGTAGGTTAGGGGCATTCAAAATGGCGTCGA | 0.3 | 0.524 | -0.23 | 1.22 | -0.0733 | 1.38 | 1 | 1.98 | 1.27 | 1.69 | 2.11 | 1.45 | -0.544 | -0.184 | 0.857 | 0.792 | 0.65 | 0.797 | 0.0472 | 1.24
5 | CCTACTGGGCCGTCAGGTCATTGATATCAACGTT | 1.31 | 0.772 | 0.809 | 1.21 | -0.585 | 1.71 | 0.704 | 1.92 | 0.179 | 1.15 | 1.17 | 2.14 | -0.782 | -0.667 | 0.741 | 1.33 | 0.502 | 1.53 | 0.0542 | 1.66
6 | CCGACTTGGGCAGAAAGGTTACCATACCATCCGG | 0.0234 | 0.228 | -0.275 | 0.646 | -1.09 | 1.44 | 1.06 | 1.64 | 0.23 | 0.892 | -0.147 | -0.369 | -0.764 | -1.15 | 0.811 | 0.592 | -0.331 | 1.16 | -0.0756 | 1.12
7 | CTCGAAAGGTCGTGCTCAGGTTAGTATACCAAAC | 5.58 | 4.22 | 0.511 | 3.78 | 0.719 | 5.12 | 2.57 | 3.75 | 0.966 | 2.37 | 0.848 | 1.77 | 0.0664 | 0.423 | 2.46 | 3.94 | 0.392 | 4.55 | 0.346 | 4.09

— the supplement of paper PMC6555819
